# Experimental data: PubChem BioAssay (Tox21)
# Records with an inconclusive call do not appear. A call without a number means that no potency is given here. The source made the active and inactive calls. Calls follow the shape of the dose curve; as a rule, active = well fitted inhibition curve with a large enough effect in the repeat runs; inconclusive = weak or mixed curves, or effect the other way; inactive = no such curve, though single readings can be large or run the other way.
# Target: Nuclear receptor subfamily 1 group I member 3 (Homo sapiens) (UniProt Q14994)
# Test: qHTS assay to identify small molecule antagonists of the constitutive androstane receptor (CAR) signaling pathway (AID 1224838);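 also: HepG2 cells stably expressing hCAR with CYP2B6 luciferase reporter stimulated by CITCO; nearly all actives have a fitted effect of over 40% in size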
# Conditions: HepG2-CYP2B6-hCAR luciferase, CITCO-stimulated, 24 h; series mostly up to 92.4 µM
# Text: U.S. Tox21 Program National Center for Advancing Translational Sciences [NCATS] NIH Chemical Genomics Center [NCGC] U.S. Environmental Protection Agency [EPA] National Institutes of Environmental Health Sciences [NIEHS] National Toxicology Program [NTP] U.S. Food and Drug Administration [FDA] Tox21 Assay Overview: The constitutive androstane receptor (CAR) is a nuclear receptor which regulates multiple drug metabolizing enzymes (DMEs) and transporters. Activating CAR will generally increase the transcription and subsequent translation of CYP2B6 and CYP3A4. These two DMEs represent about 50% of the drug metabolizing potential in the body. When CAR is deactivated, the metabolizing potential in the body will decrease, subsequently increasing the toxicity in the body or lowering the therapeutic potential of a pro-drug. Recently, there have also been studies performed indicating CARs role in energy metabolism and cancer therapy. Therefore, inhibiting CARs activity could have a potential effect on diabetes and cancer. Identifying environmental toxins and compounds which modulate CAR, through the use of the Tox21 10K compound collection, will be an important step in determining the toxicity and potential therapeutic effects these factors will have on the human body.
# Tox21 Assay Protocol Summary: A double-stable (hCAR and CYP2B6-2.2kb) transfected cell line, derived from human hepatoma (HepG2) cells, was utilized for the duration of the quantitative high-throughput screens. The HepG2-CYP2B6-hCAR cells suspended in DMEM culture medium supplemented with 10% FBS, 5 ug/mL blasticidin, 0.5 mg/mL geneticin, 100 U/mL penicillin and 100 ug/mL streptomycin were dispensed at 2500 cells/4 uL/well in 1536-well white solid bottom plates using a Multidrop Combi. After the assay plates were incubated at 37 C/5% CO2 for 4 hrs, 23 nL of compounds at 15 concentrations (from 5-48 columns) or positive control (from 1 to 4 columns) were transferred to the assay plates using a Pintool station. One uL of CITCO, was added using a Flying Reagent Dispenser to generate a final concentration of 50 nM CITCO inside each well. After a 24 hr incubation period at 37 C/5% CO2, four uL of ONE-Glo reagent was added into the assay plates using a Flying Reagent Dispenser. After a 30 min incubation period at room temperature, the luminescence intensity in the assay plates was measured using a ViewLux plate reader.
# Potency is read from the fitted curve at half-maximal effect.
# Chain of Nuclear receptor subfamily 1 group I member 3 (Homo sapiens) (Q14994 whole entry, looked up): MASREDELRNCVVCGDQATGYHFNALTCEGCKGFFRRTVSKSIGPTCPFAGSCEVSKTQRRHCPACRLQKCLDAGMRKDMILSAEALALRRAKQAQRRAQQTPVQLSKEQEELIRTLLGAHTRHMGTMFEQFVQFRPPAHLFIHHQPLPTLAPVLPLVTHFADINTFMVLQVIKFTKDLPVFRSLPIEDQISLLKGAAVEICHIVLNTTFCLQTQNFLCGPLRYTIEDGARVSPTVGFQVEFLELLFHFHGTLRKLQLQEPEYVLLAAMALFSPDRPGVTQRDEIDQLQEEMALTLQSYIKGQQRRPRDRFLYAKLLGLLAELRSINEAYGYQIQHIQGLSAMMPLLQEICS
row,SMILES,Potency
1,NNc1nc(-c2ccccc2)cs1,inactive
2,C/C(=C(/OCCOc1ccc(Cl)cc1)c1ccc(Cl)cc1Cl)n1ccnc1,inactive
3,Oc1ccc2c(c1)-c1ccccc1C2,inactive
4,COC(=O)c1cc(Cl)ccc1OC,inactive
5,NNc1nc(-c2ccc([N+](=O)[O-])cc2)cs1,inactive
6,Nc1ccc2cc(S(=O)(=O)O)cc(O)c2c1N=Nc1ccccc1C(F)(F)F,inactive
7,Cc1[nH]cnc1C[C@H]1CCc2c(C)c3ccccc3n2C1=O,59.6 µM (active)
8,C1CCCC1,inactive
9,C=CC(=O)OCCn1c(=O)n(CCOC(=O)C=C)c(=O)n(CCOC(=O)C=C)c1=O,24.3 µM (active)
10,COc1cccc(N)c1,inactive
11,O=C1C=CC(=O)N1c1ccc(Cc2ccc(N3C(=O)C=CC3=O)cc2)cc1,27.3 µM (active)
12,C/C=C1/C(=O)C[C@H]2[C@@H]3CCC4=CC(=O)CC[C@]4(C)[C@H]3CC[C@]12C,inactive
13,OCCCCCCCCCCCCBr,inactive
14,NC(=O)N1C(=O)C(C(=O)c2cc(Cl)cs2)c2cc(F)c(Cl)cc21 (stereo not given),inactive
15,CCOc1ccc2nc3cc(N)ccc3c(N)c2c1,2.66 µM (active)
16,O=c1[nH]cnc2nc[nH]c12,inactive
17,CCc1cc(SCc2sc(-c3ccc(C(F)(F)F)cc3)nc2CN2CCN(c3ccc(OC)cc3)CC2)ccc1OCC(=O)O,inactive
18,O=[N+]([O-])c1ccccc1Nc1ccccc1,inactive
19,O=C(c1ccc(F)cc1)C1CCN(CCn2c(=O)[nH]c3ccccc3c2=O)CC1,inactive
20,Fc1ccc([C@@H]2CCNC[C@H]2COc2ccc3c(c2)OCO3)cc1,inactive

row,SMILES,Potency
1,C[C@H]1[C@H]2CC[C@H]3[C@@H]4CC=C5C[C@@H](N(C)C)CC[C@]5(C)[C@H]4CC[C@]23CN1C,inactive
2,CC(=O)S[C@@H]1CC2=CC(=O)CC[C@]2(C)[C@H]2CC[C@@]3(C)[C@@H](CC[C@@]34CCC(=O)O4)[C@H]12,54.5 µM (active)
3,CC[C@@]1(O)C(=O)OCc2c1cc1n(c2=O)Cc2cc3c(CN(C)C)c(O)ccc3nc2-1,0.15 µM (active)
4,CCCCCCCCn1sc(Cl)c(Cl)c1=O,27.3 µM (active)
5,CCC(CN)=C(c1ccccc1)c1ccccc1,inactive
6,CCCCCCC[N+](CC)(CC)CCCCc1ccc(Cl)cc1,inactive
7,O=C(Oc1cccc2cccnc12)c1ccccc1,0.001 µM (active)
8,COc1cc(/C=C/C(=O)O[C@H]2CC[C@]34C[C@]35CC[C@]3(C)[C@@H]([C@H](C)CCC=C(C)C)CC[C@@]3(C)[C@@H]5CC[C@H]4C2(C)C)ccc1O,inactive
9,c1ccc(CSCc2ccccc2)cc1,inactive
10,C=C(C)C(=O)OCC[N+](C)(C)C,inactive
11,CCN(Cc1cccnc1)C(=O)c1cccc(Cl)c1[C@]1(C)C(=O)N(Cc2ccc(OC)cc2OC)c2ccc(Cl)cc21,inactive
12,O=CC=C(c1ccccc1)c1ccccc1,inactive
13,CCOC(=O)/C=C(C)/C=C/C=C(C)/C=C/c1c(C)cc(OC)c(C)c1C,inactive
14,CCC1=C[C@@H]2CN(C1)Cc1c([nH]c3ccccc13)[C@@](C(=O)OC)(c1cc3c(cc1OC)N(C)[C@H]1[C@@](O)(C(=O)OC)[C@H](OC(C)=O)[C@]4(CC)C=CCN5CC[C@]31[C@@H]54)C2,0.106 µM (active)
15,CCCCCCCCCCCCCCCCCC[N+](C)(C)Cc1ccccc1,49 µM (active)
16,CCN(CCC#N)c1ccc(N=Nc2c(Cl)cc([N+](=O)[O-])cc2Cl)cc1,inactive
17,O=C(Nc1ccc(Oc2ccc(Cl)cc2)c(Cl)c1)c1cc(I)cc(I)c1O,inactive
18,Cc1cccc2c1cc1ccc3cccc4ccc2c1c34,inactive
19,O=c1[nH]sc2ccccc12,21.7 µM (active)
20,Oc1ccc2cc(SSc3ccc4cc(O)ccc4c3)ccc2c1,inactive
